Compounds without any hit were thinned out: in the full panel of roughly 79,000, 15% have a hit. The source made the active and inactive calls. Cut-off read from the data, not from the text of the source: active = growth inhibition above about 70%; inactive = the rest.
Columns and labels:
[1] = NCI Yeast Anticancer Drug Screen. Data for the rad52 strain (AID 147);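 note: 0% = growth of vehicle-treated control cultures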; conditions: S. cerevisiae rad52 mutant growth inhibition, hits give high values
Outline: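 Read-out: growth inhibition versus vehicle-treated controls. Cells were a DNA repair-deficient yeast strain treated with compounds.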

[2] = NCI Yeast Anticancer Drug Screen. Data for the wt1 strain (AID 149);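 note: 0% = growth of vehicle-treated wt1 cultures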; conditions: S. cerevisiae wt1 strain (SPY 50644) growth inhibition, hits give high values
Outline: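 Each compound is tested on wt1 yeast and the loss of growth versus vehicle gives the inhibition value.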

[3] = NCI Yeast Anticancer Drug Screen. Data for the rad50EPP+ strain (AID 151);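 note: 0% = growth of vehicle-treated control cultures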; conditions: S. cerevisiae rad50 mutant strain, hits give high values
Outline: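 Growth inhibition read against vehicle controls in rad50EPP+ yeast, a strain altered in DNA damage repair, after compound exposure.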

[4] = NCI Yeast Anticancer Drug Screen. Data for the mgt1 strain (AID 153); conditions: S. cerevisiae mgt1 mutant growth inhibition, hits give high values
Outline: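 mgt1 yeast grown with test compound; read-out is growth inhibition versus vehicle-treated cultures.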

[5] = NCI Yeast Anticancer Drug Screen. Data for the rad50 strain (AID 155);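 note: 0% = growth of vehicle-only cultures of the same strain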; conditions: S. cerevisiae rad50 strain growth inhibition, hits give high values
Outline: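 Vehicle-treated cultures provide the reference for the growth inhibition reported for compound-exposed, repair-deficient yeast.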

[6] = NCI Yeast Anticancer Drug Screen. Data for the mec2-1 strain (AID 157); conditions: S. cerevisiae mec2-1 strain, hits give high values
Outline: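 Yeast mec2-1 mutant treated with compound. Readout: growth inhibition vs vehicle controls.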

[7] = NCI Yeast Anticancer Drug Screen. Data for the rad14 strain (AID 159);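 note: 0% = growth of vehicle-treated control cultures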; conditions: S. cerevisiae rad14 strain growth inhibition, hits give high values
Outline: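 Inhibition of growth is reported for a repair-deficient yeast mutant following compound treatment, calculated relative to cultures that received vehicle.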

[8] = NCI Yeast Anticancer Drug Screen. Data for the sgs1 mgt1 strain (AID 161);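 note: 0% = growth of cultures given vehicle only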; conditions: S. cerevisiae sgs1 mgt1 strain, hits give high values
Outline: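 Test agents were incubated with a DNA-repair-mutant yeast strain. Growth was then read and compared against vehicle-treated controls.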

[9] = NCI Yeast Anticancer Drug Screen. Data for the CLN2oe strain (AID 163);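 note: 0% = growth of vehicle-only control cultures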; conditions: S. cerevisiae CLN2oe strain, hits give high values
Outline: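 Read-out: yeast growth inhibition, expressed relative to vehicle-only controls. The strain bears an engineered cell-cycle alteration.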

[10] = NCI Yeast Anticancer Drug Screen. Data for the cln2 rad14 strain (AID 165);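 note: 0% = growth equal to vehicle treated cultures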; conditions: S. cerevisiae cln2 rad14 strain, hits give high values
Outline: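 cln2 rad14 yeast strain; compound exposure; growth inhibition read vs vehicle controls.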

[11] = NCI Yeast Anticancer Drug Screen. Data for the bub3 strain (AID 167); conditions: S. cerevisiae bub3 mutant strain, hits give high values
Outline: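 Mutant yeast screening strain plus compound; vehicle-treated cultures serve as the 0% inhibition reference.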

[12] = NCI Yeast Anticancer Drug Screen. Data for the wt2 strain (AID 169); conditions: S. cerevisiae wt2 strain growth inhibition, hits give high values
Outline: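 Read-out: growth inhibition versus vehicle-treated control cultures after compound exposure of the yeast strain.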

[13] = NCI Yeast Anticancer Drug Screen. Data for the mlh1 strain (AID 171);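 note: 0% = growth of vehicle-treated control cultures of the same strain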; conditions: S. cerevisiae mlh1 strain growth inhibition, hits give high values
Outline: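 Read-out: growth inhibition versus vehicle controls. Strain: engineered yeast with a defined DNA repair or cell cycle defect, compound-treated.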

[14] = NCI Yeast Anticancer Drug Screen. Data for the sgs1 strain (AID 173);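 note: 0% = growth of vehicle-only control cultures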; conditions: S. cerevisiae sgs1 mutant, hits give high values
Outline: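 Read-out: yeast growth inhibition relative to vehicle controls, following compound exposure of a strain with a defined DNA repair/cell cycle alteration.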

[15] = NCI Yeast Anticancer Drug Screen. Data for the mlh1 rad18 strain (AID 175); conditions: S. cerevisiae mlh1 rad18 strain growth inhibition, hits give high values
Outline: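 Yeast w/ defined DNA-repair lesions; compound exposure; growth vs vehicle controls → % inhibition.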

[16] = NCI Yeast Anticancer Drug Screen. Data for the rad18 strain (AID 177); conditions: S. cerevisiae rad18 mutant growth inhibition, hits give high values
Outline: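 Readout: growth inhibition vs vehicle controls. Cells: genetically altered yeast strain, DNA repair defect.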

[17] = at 5.0 µM (retest, dose inferred, filed as 0.5)
[18] = at 50.0 µM (retest, dose inferred, filed as 5.0)

Measured: growth inhibition

O=c1[nH]cc(/C=N\Nc2ccccc2)c(=O)[nH]1
inactive: [1]; at 1.2 µM 1% | [1]; at 3.7 µM 6% | [1]; at 11.0 µM 36% | [1]; at 33.0 µM 56% | [1]; at 100.0 µM 63% | [2]; at 1.2 µM 3% | [2]; at 3.7 µM 6% | [2]; at 11.0 µM 37% | [2]; at 33.0 µM 57% | [2]; at 100.0 µM 49% | [3]; at 1.2 µM 2% | [3]; at 3.7 µM 7% | [3]; at 11.0 µM 28% | [3]; at 33.0 µM 43% | [3]; at 100.0 µM 42% | [4]; at 1.2 µM 3% | [4]; at 3.7 µM -2% | [4]; at 11.0 µM 21% | [4]; at 33.0 µM 31% | [4]; at 100.0 µM 46% | [5]; at 1.2 µM 3% | [5]; at 3.7 µM 17% | [5]; [17] -11% | [5]; at 11.0 µM 31% | [5]; at 33.0 µM 49% | [5]; [18] 40% | [5]; at 50.0 µM 61.9% | [5]; at 100.0 µM 60% | [6]; at 1.2 µM 0% | [6]; at 3.7 µM -2% | [6]; [17] -3% | [6]; at 11.0 µM 27% | [6]; at 33.0 µM 31% | [6]; [18] 15% | [6]; at 50.0 µM 52.4% | [6]; at 100.0 µM 21% | [7]; at 1.2 µM -1% | [7]; at 3.7 µM 1% | [7]; at 11.0 µM 12% | [7]; at 33.0 µM 15% | [7]; at 100.0 µM 10% | [8]; [17] -1% | [8]; [18] 67% | [8]; at 50.0 µM 60.9% | [9]; at 1.2 µM -3% | [9]; at 3.7 µM 6% | [9]; at 11.0 µM 32% | [9]; at 33.0 µM 43% | [9]; at 100.0 µM 48% | [10]; [17] -29% | [10]; [18] 29% | [11]; at 1.2 µM 9% | [11]; at 3.7 µM 1% | [11]; [17] 7% | [11]; at 11.0 µM 27% | [11]; at 33.0 µM 39% | [11]; [18] 50% | [11]; at 100.0 µM 40% | [12]; at 1.2 µM 0% | [12]; at 3.7 µM 8% | [12]; at 11.0 µM 51% | [12]; at 33.0 µM 57% | [12]; at 100.0 µM 55% | [13]; at 1.2 µM -3% | [13]; at 3.7 µM 5% | [13]; at 11.0 µM 17% | [13]; at 33.0 µM 28% | [13]; at 100.0 µM 39% | [14]; at 1.2 µM 3% | [14]; at 3.7 µM 8% | [14]; at 11.0 µM 41% | [14]; at 33.0 µM 62% | [14]; at 100.0 µM 66% | [15]; [17] -3% | [16]; at 1.2 µM 5% | [16]; at 3.7 µM 28%
active: [10]; at 50.0 µM 73.8% | [11]; at 50.0 µM 82.9% | [15]; [18] 81% | [15]; at 50.0 µM 84.5% | [16]; at 11.0 µM 73% | [16]; at 33.0 µM 88% | [16]; at 100.0 µM 89%
